Rows were chosen to be rich in hits. Some 4.8% of all compounds tested hit in one or more screens of this group.
ssDAF12 agonist: activators of S. stercoralis DAF-12 nuclear receptor; HEK293 ssDAF-12/GRIP1 lit1-tk-luc reporter, luminescence; % of 3 µM dafachronic acid response; activation, % at 6.8 µM; actives 1% (n = 370,000);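 active means activation above the mean over all tested compounds plus 3 SD, cut at about 0.9% in these data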;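 further: 0% = DMSO-only wells and 100% = 3 µM delta7-dafachronic acid wells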
SMARCA2 activ: SMARCA2 function activation, primary screen. AID 652017. MG213 cells, MMTV-luciferase reporter, dexamethasone, overnight. activation, % at 9.1 µM. actives 1% (n = 370,000); in the data active means activation above about 7.8%;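 further: 0% = vehicle wells and 100% = reference activator wells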
DAX1 inh-1: DAX1 (NR0B1) inhibition, primary screen; HEK293T StAR-luciferase reporter, SF-1/DAX-1 repression relief; inhibition, % at 6.8 µM; actives 1.1% (n = 370,000);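 active means inhibition above the mean over all tested compounds plus 3 SD, cut at about 3.6% in these data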;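 further: 0% = DAX-1 cells with DMSO and 100% = cells lacking DAX-1 with DMSO; higher inhibition means more luminescence from relief of DAX-1 repression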
hgDAF-12 ag: activates the H. glycines DAF-12 receptor ligand-binding domain. AID 687014. activation, % at 6.8 µM. HEK293 GAL4-hgDAF12 UAS-luciferase reporter, agonist luminescence; normalized to butyrate control. actives 1.8% (n = 370,000);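 active means activation above a cutoff set at the mean of all screened compounds plus 3 SD, cut at about 10% in these data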;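 further: 0% = DMSO wells and 100% = sodium butyrate wells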
hcDAF12 agonist: activators of H. contortus DAF-12 nuclear receptor | HEK293 hcDAF-12 lit1-tk-luc reporter, luminescence; 0% DMSO, 100% Δ7-dafachronic acid | activation, % at 6.8 µM | actives 1.4% (n = 370,000) | AID 652067;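 active means activation above the mean of all tested compounds plus 3 SD, cut at about 5.5% in these data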;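 further: 100% = response to 3 µM Δ7-dafachronic acid high control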
DAX1 inh-2: NR0B1 (DAX1) inhibition | P51843 | inhibition, % at 6.75 µM | HEK293 Gal4-DAX1 luciferase reporter, luminescence | actives 0.99% (n = 340,000);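 active means inhibition above the mean over all tested compounds plus 3 SD, cut at about 4.2% in these data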;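 further: 0% = DAX1-transfected cells with DMSO and 100% = empty-vector control cells with DMSO; inhibition shows as a rise in luminescence from relieved DAX1 repression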
Target sequence (P51843 207-470 limits assumed): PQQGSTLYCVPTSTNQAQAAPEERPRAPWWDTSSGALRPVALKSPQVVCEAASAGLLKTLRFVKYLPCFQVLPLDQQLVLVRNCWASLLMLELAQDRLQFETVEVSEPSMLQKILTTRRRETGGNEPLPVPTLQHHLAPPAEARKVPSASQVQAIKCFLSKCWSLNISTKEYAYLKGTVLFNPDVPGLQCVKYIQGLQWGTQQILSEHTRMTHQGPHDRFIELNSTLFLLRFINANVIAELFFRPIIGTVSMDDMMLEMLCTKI
SMARCA2 act conf: SMARCA2 activation, confirmation screen | MG213 cells, MMTV-luciferase with dexamethasone, luminescence, overnight; MG213 cells expressing E1A, Rb sequestered; DMSO wells 0%, reference activator 100% | AID 652260 | shares compounds with SMARCA2 activ | actives 30% (n = 3,500) | activation, % at 9.1 µM;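 active means activation above its plate's cutoff, the mean activation of tested wells plus 3 SD, cut at about 7.9% in these data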
VP16 Luc act: activates GAL4-VP16 luciferase, flagging SMARCA2 activator hits | shares compounds with SMARCA2 activ | HEK293 GAL4-VP16 pG5luc reporter, luciferase luminescence; scaled: DMSO wells 0%, SAHA wells 100% | activation, % at 9.1 µM | actives 41% (n = 3,500);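 active means activation above the solvent-only control well mean plus 3 SD, averaged across control plates, cut at about 5.2% in these data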
LXRb hcDAF ctr: counter-screen for hcDAF-12 agonists: agonists of human LXR-beta; shares compounds with hcDAF12 agonist; HEK293 Gal4-LXR tk-luc reporter, luminescence, 24 h; normalized: DMSO 0%, positive control 100%; activation, % at 6.8 µM; AID 743027; 3,400 tested, under 10 active;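 active means mean percent activation of the reporter above a cutoff set as the average over tested compounds plus their standard deviation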
Target sequence (P55055 whole entry, looked up, the tested form may be a part): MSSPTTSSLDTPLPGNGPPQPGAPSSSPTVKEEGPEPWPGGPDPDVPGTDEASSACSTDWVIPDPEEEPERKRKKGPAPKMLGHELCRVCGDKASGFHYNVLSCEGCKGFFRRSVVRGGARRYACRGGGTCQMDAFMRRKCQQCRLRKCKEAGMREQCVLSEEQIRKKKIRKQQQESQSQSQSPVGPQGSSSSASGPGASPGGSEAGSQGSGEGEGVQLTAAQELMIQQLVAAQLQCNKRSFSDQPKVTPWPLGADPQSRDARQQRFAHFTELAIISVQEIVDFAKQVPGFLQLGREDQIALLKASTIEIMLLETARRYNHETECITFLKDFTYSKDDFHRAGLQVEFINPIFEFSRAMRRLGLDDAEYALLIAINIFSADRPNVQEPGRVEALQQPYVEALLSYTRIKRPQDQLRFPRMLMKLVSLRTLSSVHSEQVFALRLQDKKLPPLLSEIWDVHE
hcDAF12 ag: hcDAF-12 agonism, confirmation assay; shares compounds with hcDAF12 agonist; HEK293 hcDAF-12 lit1-tk-luc reporter, luminescence; % of Δ7-dafachronic acid response; activation, % at 6.8 µM; actives 61% (n = 3,400); AID 743032;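 active means mean activation across triplicate tests above the threshold derived from the earlier primary screen, cut at about 5.5% in these data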;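 further: 0% = DMSO only wells and 100% = 3 µM Δ7-dafachronic acid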
hgDAF12 conf: hgDAF-12 agonism, confirmation assay; shares compounds with hgDAF-12 ag; HEK293 GAL4-hgDAF12 luciferase reporter, agonist mode; percent of butyrate response; activation, % at 6.8 µM; actives 80% (n = 3,300);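 active means mean activation over triplicate wells above the hit cutoff derived from the earlier primary screen, cut at about 11% in these data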;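 further: 0% = DMSO low control and 100% = 2 mM sodium butyrate high control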
LXR ag 2: counter-screen for DAF-12 agonists: agonists of human LXR-beta; shares compounds with hgDAF-12 ag; HEK293 Gal4-LXR luciferase reporter, 24 h; activation, % at 6.8 µM; 3,300 tested, under 10 active;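 active means mean activation of the triplicate above a set limit carried over from the primary screen, none filed active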
Active calls of the source: *; / = no result given.

SMILES | ssDAF12 agonist | SMARCA2 activ | DAX1 inh-1 | hgDAF-12 ag | hcDAF12 agonist | DAX1 inh-2 | SMARCA2 act conf | VP16 Luc act | hgDAF12 conf | LXR ag 2 | others
COc1ccc(OC)c2nc(-c3ccc4c(c3)OCO4)ccc12 | 1 | 8.6* | 2 | 15* | 6.4* | 5.7* | 8 | 16* | 18* | 1
Cc1ccccc1NC(=S)c1ccc2ccccc2n1 | 1.3* | 8.2* | 1 | 13* | 14* | 1 | 16* | 7.6* | 13* | 0 | LXRb hcDAF ctr=0;hcDAF12 ag=7.9*
Cc1ccc(CNS(=O)(=O)c2cc3c4c(c2)C(C)C(=O)N4CCC3)cc1 (stereo not given) | 0 | -4 | -1 | -2 | -1 | 0 | / | / | / | /
Cc1ccc(N2Cc3ccccc3C2=S)cc1 | 1 | 13* | 4 | 21* | 4 | 2 | 12* | 11* | 20* | 1
O=C(OCCN1CCCCC1)c1c[nH]c2ccccc12 | -1 | 0 | 2 | 2 | 0 | 0 | / | / | / | /
O=C(O)Cn1cc(/C=c2/sc3nc4ccccc4n3c2=O)c2ccccc21 | 0 | 10* | 3 | 17* | 5.9* | 2 | 3 | 8.8* | 11* | 0
O=C(N=Nc1c(O)[nH]c2ccccc12)c1ccco1 | 1 | 8.2* | 2 | 19* | 9.8* | 4.4* | 23* | 9.8* | 17* | 1 | LXRb hcDAF ctr=1;hcDAF12 ag=10*
CC(C)OCCCNC(=O)CN1C(=O)CSc2ccc(S(=O)(=O)N3CCOCC3)cc21 | -1 | -2 | 0 | 2 | 0 | 0 | / | / | / | /
O=C(Nc1ccccn1)c1csc2c1CCCC2 | 0 | 11* | 3 | 19* | 6.0* | 1 | 6 | 6.5* | 16* | 1
COc1cccc(C(O)c2nc(-c3cnn(C)c3)cs2)c1 (stereo not given) | -2 | -3 | 1 | 0 | 1 | / | / | / | / | /
O=c1c2c(nc3cc(-c4ccc(F)cc4)[nH]n13)CCC2 | 0 | 12* | 4.1* | 15* | 6.4* | 1 | 13* | 12* | 17* | 1
CCc1ccc(-c2cnc3ccccc3n2)cc1NC(=O)CNC(=O)c1ccccc1 | 1.1* | 8.1* | 3 | 19* | 13* | 1 | 7 | 18* | 9 | 1 | LXRb hcDAF ctr=2;hcDAF12 ag=6.6*
O=C(Nc1ccccc1)c1cc2ccc3ccccc3c2s1 | 2.8* | 7 | 1 | 15* | 12* | 4.4* | / | / | 16* | 1 | LXRb hcDAF ctr=1;hcDAF12 ag=9.8*
N/C(=N\OC(=O)c1ccco1)c1ccccn1 | 0 | 12* | 3 | 14* | 2 | -1 | 7.9* | 9.2* | 7 | 0
Cc1ccc2nc(-c3ccc(SCC(=O)Nc4ccc5c(c4)OCCO5)nc3)[nH]c2c1 | 0 | 9.8* | 3 | 20* | 5 | 2 | 3 | 19* | 21* | 1
O=C(N/N=C/c1cn(-c2ccccc2)nc1-c1cc2ccccc2o1)c1ccncc1 | 2.0* | 4 | 3 | 19* | 6.8* | 2 | / | / | 15* | 1 | LXRb hcDAF ctr=1;hcDAF12 ag=4
COc1ccccc1/C=N\NC(=O)c1ccc(COc2ccc(C)c(C)c2)o1 | 0 | 0 | 0 | 4 | 2 | 1 | / | / | / | /
COC(=O)C1C(OC)=CC(=O)C2CCCCC21 (stereo not given) | -1 | -3 | -1 | -3 | -2 | 2 | / | / | / | /
COc1cc(/C=C2\SC(=S)N(Nc3ccccc3)C2=O)ccc1O | -1 | 8.2* | 2 | 14* | 5 | 1 | 7 | 11* | 15* | 1
c1ccc(OCc2nc(-c3cccs3)no2)cc1 | 0 | 11* | 2 | 16* | 4 | 2 | 9.2* | 6.6* | 13* | 0
Cc1ccn2c(=O)nc(SCC(=O)c3ccccc3)nc2c1 | 0 | 1 | 3 | 8 | 3 | 1 | / | / | / | /
CN(C(=O)COC(=O)c1ccc2c(c1)OCO2)C1CCCCC1 | -1 | 9.9* | 1 | 13* | 1 | 2 | 6 | 3 | 7 | 0
C/C(=N\NC(=O)Nc1ccccc1)c1ccc2ccccc2c1 | -1 | 0 | 0 | -1 | -1 | 1 | / | / | / | /
COc1ccc(CN2C(=O)CN(S(C)(=O)=O)CC2(C)C(=O)NC(C)C)cc1OC (stereo not given) | -1 | -5 | 0 | 3 | -2 | / | / | / | / | /
O=C1CC(c2ccccc2)Sc2nc3ccccc3n21 (stereo not given) | 1.1* | 12* | 4.0* | 19* | 6.9* | 3 | 8.8* | 8.6* | 12* | 1 | LXRb hcDAF ctr=1;hcDAF12 ag=7.3*
SMILES | ssDAF12 agonist | SMARCA2 activ | DAX1 inh-1 | hgDAF-12 ag | hcDAF12 agonist | DAX1 inh-2 | SMARCA2 act conf | VP16 Luc act | hgDAF12 conf | LXR ag 2 | others
CCOc1ccc(-c2c(=O)n(O)c3ccccc3[n+]2[O-])cc1 | 0 | 7 | 3 | 21* | 7.8* | 1 | / | / | 41* | 1 | LXRb hcDAF ctr=0;hcDAF12 ag=3
O=C(Nc1nnc(-c2ccc(F)cc2)s1)C1CCN(S(=O)(=O)c2ccc(Cl)cc2)CC1 | 0 | -1 | 1 | 0 | -1 | 1 | / | / | / | /
O=C1NC[C@@H](CCCCN2C[C@H](Cc3ccc(O)cc3)N(CCC3CCCCC3)C(=O)C2=O)N(Cc2ccccc2)C1=O | -2 | -3 | -1 | -1 | -1 | / | / | / | / | /
Cc1ccc(S(=O)(=O)NC(=O)C2(C)CCN2C(=O)c2ccccc2CCc2ccccc2)cc1 (stereo not given) | -1 | -1 | 0 | 0 | -1 | / | / | / | / | /
COC(=O)c1c(C)oc(C)c1S(=O)(=O)N1CCCCC1 | -2 | -2 | -1 | -1 | -2 | 1 | / | / | / | /
Clc1nccc(NCc2ccccc2)n1 | -2 | -4 | 0 | 2 | -3 | 2 | / | / | / | /
Cc1ccc(-c2c(NC(=O)Nc3ccccc3)nc3ncccn23)cc1 | -1 | 2 | -1 | 9 | 2 | / | / | / | / | /
COc1ccc(-c2cc(C(=O)NC3=NCCS3)c3ccccc3n2)cc1OC | 1 | 4 | -1 | -2 | 1 | -1 | / | / | / | /
CC(=O)c1sc(Nc2ccccc2)nc1C | -1 | -2 | 0 | 4 | 2 | / | / | / | / | /
Cc1nn(Cc2c(F)c(F)c(F)c(F)c2F)c(C)c1NC(=O)c1cccc(COc2ccccc2Cl)c1 | 0 | 13* | 1 | 20* | 4 | -3 | 4 | 13* | 9 | 0

High-throughput results as filed in PubChem BioAssay.
